Results published in article PMC7862700, “An all-to-all approach to the identification of sequence-specific readers for epigenetic DNA modifications on cytosine”.

What was measured:
Experiment in all cases: DAPPL (digital affinity profiling via proximity ligation, sequencing); 10 mM Tris-HCl pH 7.5, 50 mM NaCl, 1 mM DTT, 4% glycerol, room temperature, 30 min; GST-TFs on glutathione beads, 16-mer random dsDNA library, 0.1% formaldehyde crosslink after washing; high values mean tight binding
Settings in all cases: protein: recombinant; tags: N-terminal GST; dsDNA, one strand shown
ETV1 = ETV1 (Homo sapiens, UniProt P50549 1-477)
Procedure, shortened: (§1)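 Binding signal is given per hexamer as its read frequency for a factor divided by its frequency in the tag-only sample. GST-fused human transcription factors were expressed in yeast, captured on glutathione beads, barcoded with DNA and pooled with that sample, then incubated with 200 nmole of a 16-mer random double-stranded DNA library in Tris/NaCl/DTT/glycerol buffer for 30 min at room temperature. The pools were then washed, crosslinked, proximity-ligated, amplified by PCR and sequenced on an Illumina NextSeq500.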

ERF = target: T1, ERF (Homo sapiens, UniProt P50548 1-548)
T1 sequence: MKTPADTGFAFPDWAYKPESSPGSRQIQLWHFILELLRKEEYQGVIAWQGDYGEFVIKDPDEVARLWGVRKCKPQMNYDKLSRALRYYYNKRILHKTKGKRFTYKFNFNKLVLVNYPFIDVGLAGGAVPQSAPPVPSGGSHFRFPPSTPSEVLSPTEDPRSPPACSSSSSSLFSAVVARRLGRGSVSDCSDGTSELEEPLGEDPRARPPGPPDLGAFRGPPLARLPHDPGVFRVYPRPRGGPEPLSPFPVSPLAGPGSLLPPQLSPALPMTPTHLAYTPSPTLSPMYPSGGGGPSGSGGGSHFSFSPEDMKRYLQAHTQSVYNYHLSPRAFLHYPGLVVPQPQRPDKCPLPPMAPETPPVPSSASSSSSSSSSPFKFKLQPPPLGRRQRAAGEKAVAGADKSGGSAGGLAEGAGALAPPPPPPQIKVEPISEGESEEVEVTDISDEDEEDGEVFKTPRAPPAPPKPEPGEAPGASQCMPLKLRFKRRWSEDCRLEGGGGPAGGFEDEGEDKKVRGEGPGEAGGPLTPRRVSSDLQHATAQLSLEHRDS
Procedure, shortened: as §1

ETV3L = target: T2, ETV3L (Homo sapiens, UniProt Q6ZN32 1-361)
T2 sequence: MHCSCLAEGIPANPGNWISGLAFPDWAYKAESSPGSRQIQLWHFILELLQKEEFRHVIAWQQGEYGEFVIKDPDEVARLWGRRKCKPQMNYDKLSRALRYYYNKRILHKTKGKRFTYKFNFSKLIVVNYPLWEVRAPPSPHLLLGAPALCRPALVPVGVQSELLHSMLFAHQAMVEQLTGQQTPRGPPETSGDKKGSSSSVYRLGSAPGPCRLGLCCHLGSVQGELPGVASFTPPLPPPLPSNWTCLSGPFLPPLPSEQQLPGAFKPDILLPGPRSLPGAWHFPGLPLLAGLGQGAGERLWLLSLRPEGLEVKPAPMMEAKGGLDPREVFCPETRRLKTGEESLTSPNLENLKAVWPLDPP
Procedure, shortened: as §1

ETS2 = target: T3, ETS2 (Homo sapiens, UniProt P15036 1-469)
T3 sequence: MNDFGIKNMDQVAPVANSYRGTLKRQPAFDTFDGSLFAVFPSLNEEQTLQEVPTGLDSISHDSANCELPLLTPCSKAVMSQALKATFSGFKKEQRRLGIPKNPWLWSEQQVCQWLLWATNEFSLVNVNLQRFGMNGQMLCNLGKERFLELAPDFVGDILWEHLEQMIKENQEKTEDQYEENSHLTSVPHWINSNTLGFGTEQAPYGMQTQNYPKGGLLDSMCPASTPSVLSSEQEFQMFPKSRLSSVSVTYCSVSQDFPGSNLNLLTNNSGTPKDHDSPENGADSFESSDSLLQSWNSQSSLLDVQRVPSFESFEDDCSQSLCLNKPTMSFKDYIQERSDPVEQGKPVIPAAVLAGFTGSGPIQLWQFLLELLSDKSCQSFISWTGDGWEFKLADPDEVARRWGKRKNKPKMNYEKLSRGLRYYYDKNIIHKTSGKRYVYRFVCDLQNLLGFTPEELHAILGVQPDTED
Procedure, shortened: as §1

SPDEF = target: T4, SPDEF (Homo sapiens, UniProt O95238 1-335)
T4 sequence: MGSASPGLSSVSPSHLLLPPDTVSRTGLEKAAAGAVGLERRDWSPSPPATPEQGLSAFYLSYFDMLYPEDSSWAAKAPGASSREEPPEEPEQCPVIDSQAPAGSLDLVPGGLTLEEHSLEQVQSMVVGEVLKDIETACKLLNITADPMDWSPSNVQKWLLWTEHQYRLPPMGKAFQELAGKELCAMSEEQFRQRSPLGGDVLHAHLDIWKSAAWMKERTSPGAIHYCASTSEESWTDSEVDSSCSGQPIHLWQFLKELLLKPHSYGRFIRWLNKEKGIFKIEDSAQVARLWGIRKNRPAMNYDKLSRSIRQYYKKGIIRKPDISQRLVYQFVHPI
Procedure, shortened: as §1

ETV7 = target: T5, ETV7 (Homo sapiens, UniProt Q9Y603 1-341)
T5 sequence: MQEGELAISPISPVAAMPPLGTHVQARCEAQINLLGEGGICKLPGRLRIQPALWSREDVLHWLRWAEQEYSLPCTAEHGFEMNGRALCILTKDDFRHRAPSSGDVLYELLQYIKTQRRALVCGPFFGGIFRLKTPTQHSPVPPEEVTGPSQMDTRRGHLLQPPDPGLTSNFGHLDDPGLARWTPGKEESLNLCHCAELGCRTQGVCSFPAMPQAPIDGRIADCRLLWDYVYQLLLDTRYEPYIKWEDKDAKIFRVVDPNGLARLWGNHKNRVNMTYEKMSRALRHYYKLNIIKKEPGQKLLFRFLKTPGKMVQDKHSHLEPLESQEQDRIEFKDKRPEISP
Procedure, shortened: as §1

ELF5 = target: T6, ELF5 (Homo sapiens, UniProt Q9UKW6-2 1-255)
T6 sequence: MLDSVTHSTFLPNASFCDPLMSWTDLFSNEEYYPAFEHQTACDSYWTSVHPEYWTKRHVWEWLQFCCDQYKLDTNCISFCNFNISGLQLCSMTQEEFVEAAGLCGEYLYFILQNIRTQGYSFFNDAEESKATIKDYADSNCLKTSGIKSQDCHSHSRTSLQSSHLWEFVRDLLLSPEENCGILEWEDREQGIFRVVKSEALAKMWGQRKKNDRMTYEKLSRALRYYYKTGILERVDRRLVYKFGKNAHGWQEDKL
Procedure, shortened: as §1

ETV3 = target: T7, ETV3 (Homo sapiens, UniProt P41162-2 1-143)
T7 sequence: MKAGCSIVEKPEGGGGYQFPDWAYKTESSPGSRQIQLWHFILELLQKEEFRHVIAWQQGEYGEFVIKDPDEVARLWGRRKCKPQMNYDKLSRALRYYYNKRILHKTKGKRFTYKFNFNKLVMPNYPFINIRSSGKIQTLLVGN
Procedure, shortened: as §1

ETV6 = ETV6 (Homo sapiens, UniProt P41212 1-452)
Procedure, shortened: as §1

ETV1, sequence (P50549 whole entry, the tested form may be a part): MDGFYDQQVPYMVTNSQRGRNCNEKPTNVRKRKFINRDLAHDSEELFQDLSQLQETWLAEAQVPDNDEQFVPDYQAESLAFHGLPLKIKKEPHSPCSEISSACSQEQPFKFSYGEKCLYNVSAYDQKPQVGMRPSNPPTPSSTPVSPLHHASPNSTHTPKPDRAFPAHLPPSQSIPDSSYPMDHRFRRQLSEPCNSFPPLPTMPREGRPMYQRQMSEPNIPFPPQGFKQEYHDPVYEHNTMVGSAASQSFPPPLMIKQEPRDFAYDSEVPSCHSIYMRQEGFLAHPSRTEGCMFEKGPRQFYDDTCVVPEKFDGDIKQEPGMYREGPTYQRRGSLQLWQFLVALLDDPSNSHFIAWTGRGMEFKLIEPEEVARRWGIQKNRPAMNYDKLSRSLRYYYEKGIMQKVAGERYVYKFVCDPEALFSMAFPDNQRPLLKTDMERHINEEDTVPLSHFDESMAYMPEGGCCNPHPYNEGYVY
ETV6, sequence (P41212 whole entry): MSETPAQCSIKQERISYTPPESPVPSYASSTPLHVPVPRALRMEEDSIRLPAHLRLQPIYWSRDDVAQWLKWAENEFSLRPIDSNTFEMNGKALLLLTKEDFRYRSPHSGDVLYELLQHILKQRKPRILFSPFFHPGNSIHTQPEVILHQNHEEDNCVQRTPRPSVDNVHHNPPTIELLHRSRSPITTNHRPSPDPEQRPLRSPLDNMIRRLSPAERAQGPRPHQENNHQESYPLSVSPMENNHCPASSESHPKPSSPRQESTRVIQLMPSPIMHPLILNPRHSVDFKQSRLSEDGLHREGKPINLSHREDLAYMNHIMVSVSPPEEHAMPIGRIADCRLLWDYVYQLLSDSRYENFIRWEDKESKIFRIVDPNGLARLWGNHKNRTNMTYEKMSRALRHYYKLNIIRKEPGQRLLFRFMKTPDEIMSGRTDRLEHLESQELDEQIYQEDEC

## ATGATC
ETV1
  binding signal: 1.1 fold enrichment (6-mer frequency, TF over GST control)
ERF
  binding signal: 1.33 fold enrichment (6-mer frequency, TF over GST control)
ETV3L
  binding signal: 1.22 fold enrichment (6-mer frequency, TF over GST control)
ETS2
  binding signal: 1.16 fold enrichment (6-mer frequency, TF over GST control)
SPDEF
  binding signal: 1.27 fold enrichment (6-mer frequency, TF over GST control)
ETV7
  binding signal: 1.22 fold enrichment (6-mer frequency, TF over GST control)
ELF5
  binding signal: 1.22 fold enrichment (6-mer frequency, TF over GST control)
ETV3
  binding signal: 1.2 fold enrichment (6-mer frequency, TF over GST control)
ETV6
  binding signal: 1.19 fold enrichment (6-mer frequency, TF over GST control)
